# From PubChem BioAssay AID485364 (National Center for Advancing Translational Sciences (NCATS), 2010)
# Among all 360,000 compounds or so, about 11,000 (3.1%) were called active. Not shown: some 4% with an inconclusive outcome. What follows is part of a selection rich in actives, with near analogues and random picks from the rest. Unmarked numbers belong to inactive results. The call rests on the fitted dose curve; in most records, active means well fitted inhibition curve with a large enough effect; inconclusive means small, poorly fitted or top-dose-only effect; inactive means no such curve, though single readings can be large or run the other way.
# Target: Schistosoma mansoni thioredoxin glutathione reductase (TGR) (UniProt Q962Y6)
# Assay: qHTS Assay for the Inhibitors of Schistosoma Mansoni Peroxiredoxins; further: nearly all actives have a fitted effect of over 60% in size
# Details: purified TGR, DTNB reduction, TNB absorbance 405 nm; series mostly up to 114 µM; activity change, negative = inhibition: at the top concentration
# How it was run: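 First, TGR (20 nM dispensed) and NADPH were mixed with compound. Second, a 15 min room-temperature incubation followed. Third, further NADPH and then DTNB were added to start the reaction. Finally, TNB absorbance was monitored kinetically.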
# On the % scale 0 is the no-effect control and ±100 the full control effect; potency means the concentration at half of the fitted maximal effect.
Compound,"activity change, negative = inhibition [%]",Potency
Oc1ccc2ccccc2c1C=Nc1ccccc1,,12.6 µM (active)
CCOc1ccccc1NC(=O)C1CCCN(S(=O)(=O)c2cn(C)cn2)C1 (centres undefined),1.19,
COc1ccc(S(=O)(=O)c2c(Nc3cccc(Cl)c3)sc(C(=O)c3ccccc3)c2N)cc1,-2.74,
O=C(NC1CCCCC1)c1ccc2c(c1)N(Cc1ccc(Cl)cc1)C(=O)c1ccccc1S2=O (centres undefined),-7.13,
CO/N=C/c1ccc(N2CCN(C(=O)c3cccc(Cl)c3)CC2)c([N+](=O)[O-])c1,-1.75,
Cc1cccc(Cn2c(CN3CCC(C(=O)NCc4ccccc4Cl)CC3)cc3ccccc32)c1,11.6,
O=C(CCNC(=O)c1ccc(Br)cc1)NCC(c1ccco1)N1CCCCC1 (centres undefined),-2.93,
O=C(CNS(=O)(=O)c1ccccc1)N1CCN(C(=O)c2ccco2)CC1,-24.4,
COc1cc(/C=N/Nc2ccc(C)cc2)cc(Br)c1O,,10 µM (active)
O=C1C(=O)N(CCCO)C(c2ccccc2)/C1=C(\O)c1ccc(Br)cc1 (centres undefined),11.9,
CN(C)S(=O)(=O)c1cc(NC(=O)CN2C(=O)NC3(CCCc4ccccc43)C2=O)ccc1Cl (centres undefined),-7.41,
CCC(C)c1ccc2oc(-c3ccc(NC(=O)c4cc5ccccc5o4)cc3)nc2c1 (centres undefined),0.847,
Cc1ccc(N(Cc2cc(=O)[nH]c3ccccc23)C(=O)CCl)cc1,,3.16 µM (active)
CCn1c(CNC(=O)c2ccc(OC)c(OC)c2)nnc1SCC(=O)Nc1ccccc1,0,
CCN(CC(=O)NCc1ccc(Cl)cc1)C(=O)c1c(C)noc1C,-9.68,
CCOC(=O)C1CCCN(C(=O)c2cccc(S(=O)(=O)N3CCOCC3)c2)C1 (centres undefined),-2.13,
COc1ccc(CCNc2nc(-c3ccc(F)cc3)cc(C(F)(F)F)n2)cc1OC,7.8,
Cc1cccc(NC(=O)C2CCCN2S(=O)(=O)c2cccc3nsnc23)c1C (centres undefined),10.6,
COc1cccc(-n2c(SCC(=O)c3c[nH]c4ccccc34)nc3ccccc3c2=O)c1,1.41,
O=C(CSc1ncc(S(=O)(=O)c2ccc(Br)cc2)c(=O)[nH]1)Nc1ccc2c(c1)OCCO2,-3.16,
Cc1ccc(CN2CCN(Cc3cn(C)nc3-c3ccccc3)CC2CCO)o1 (centres undefined),-32.4,
O=C1C=C(c2ccc(Cl)cc2)C(=O)N1Nc1ccccc1,-33.5,
O=C(O)C1=C[C@H](c2cccs2)C[C@H](OCCCCO)O1,,39.8 µM (active)
Cc1ccc2c(=O)c(C(=O)c3ccc(F)cc3)cn(CC(=O)NC3CCCCC3)c2n1,-0.574,

Compound,"activity change, negative = inhibition [%]",Potency
Cc1cc(NC(=O)CCC(=O)N(CC(=O)NC2CCCC2)c2ccc(F)cc2)no1,-9.59,
CC1C(=O)Nc2ccc(S(=O)(=O)N3CCN(c4ccccc4F)CC3)cc2NC1=O (centres undefined),0.0144,
COc1cc(CN2CCC(n3nccc3NC(=O)CCCc3ccccc3)CC2)ccc1O,,44.7 µM (active)
COc1ccccc1CNC(=O)CCCn1c(=O)c2ccccc2n(CC(=O)Nc2ccc(C)cc2Cl)c1=O,6.54,
CNC(=O)CN1C(=O)c2cccnc2Sc2ccccc21,-4.14,
CCCN1CN=C(NS(=O)(=O)c2ccc(NC(C)=O)cc2)NC1,5.57,
Cc1ccc(C(=O)OC2=CC(=O)CC(C)(C)C2)cc1,,44.7 µM (active)
O=C(O)CCn1cc(/C=C/C(=O)c2ccc(Cl)cc2)c(-c2cccc(Br)c2)n1,8.71,
COc1ccccc1-c1nnc(SCC(N)=O)o1,-4.37,
CC(C)S(=O)(=O)c1oc(-c2ccc(F)cc2)nc1S(=O)(=O)c1ccc(F)cc1,,2.24 µM (active)
NS(=O)(=O)c1ccc(CCNC(=O)CCCCCn2c(=O)[nH]c3ccccc3c2=O)cc1,2.15,
CCn1c(COc2ccc(OC)cc2)nnc1SCC(=O)Nc1cc(OC)ccc1OC,-0.757,
CCOC(=O)c1c(S(=O)(=O)N2CCCC(C(=O)NCc3ccc(F)cc3)C2)c(C)n(CC)c1C (centres undefined),2.19,
CCOc1ccc(NC(=O)CC2C(=O)N(c3cccc(OC)c3)C(=O)N2C2CCCCC2)cc1 (centres undefined),-8.02,
CC(=O)NCC(O)c1ccc([N+](=O)[O-])cc1 (centres undefined),5.69,
Cn1nnnc1SCCCNCc1ccc(Cl)cc1,-2.62,
CCc1nc2cccnc2n1-c1ccc(C(=O)O)cc1,,44.7 µM (active)
O=C(NCC#CCSc1nnc(-c2cccc3ccccc23)o1)c1cccs1,,22.4 µM (active)
Cn1c(=O)c2c(nc(SCC(=O)Nc3ccc(F)cc3)n2Cc2ccc(Cl)cc2)n(C)c1=O,-12,
Cc1ccc(CN2CCC(CNC(=O)c3cnn(-c4ccc(C)cc4)c3C3CCN(C(=O)OC(C)(C)C)CC3)CC2)cc1,-11.7,
COc1cc(NC(=O)CN2CCN(S(=O)(=O)c3ccc(Br)cc3)CC2)cc(OC)c1,-2.68,
CC(C)NC(=O)c1nn(-c2ccccc2F)nc1CO,8.65,
Cc1cc(-c2ccc(C)c(S(=O)(=O)N3c4ccccc4CC3C)c2)on1 (centres undefined),11.2,
CCN(CC)c1ccc(NS(=O)(=O)c2cc(-c3cc(C)no3)ccc2C)c(C)c1,-22.1,

Compound,"activity change, negative = inhibition [%]",Potency
COc1ccc(-c2cc(-c3nc(-c4cc(OC)c(OC)c(OC)c4)no3)[nH]n2)c(OC)c1,6.07,
COc1ccc(CNC(=O)COC(=O)/C=C/c2ccc(S(=O)(=O)N3CCOCC3)cc2)cc1,4.4,
Cc1c(NC(=O)CCCOc2ccccc2)cccc1[N+](=O)[O-],-7.24,
CCCN(CCC)CCCNC(=O)Cn1ncc2c3ccccc3n(Cc3ccccc3)c2c1=O,-2.18,
COc1ccc(-c2onc(C)c2C)cc1S(=O)(=O)NCCc1ccccc1,3.1,
Cc1ccc(-n2nc(CO)c(C(=O)NCCc3ccccc3)n2)cc1,0.121,
Cc1cc([N+](=O)[O-])c(-c2ccc(/C=N/n3cnnc3)o2)cc1Cl,,50.1 µM (active)
COc1cccc(N2C(=O)CN(Cc3ccccc3)C2=S)c1,-29.4,
CCC(C(=O)Nc1cc(OC)ccc1OC)n1c(=O)c(C(F)(F)F)nc2ccccc21 (centres undefined),9.99,
O=C(O)c1c(CNCc2cccc(F)c2)c2ccccc2n1Cc1ccccc1,-14.8,
Cc1cccn2c(=O)c3cc(C(=O)NCCN4CCOCC4)c(=N)n(Cc4cccnc4)c3nc12,-32.4,
Cc1ccccc1N1C(=O)C2ON(c3ccccc3)C(c3ccncc3)C2C1=O (centres undefined),,44.7 µM (active)
Cc1ccc(OCCSc2nc3ccc(NC(=O)COc4ccc(C)cc4)cc3s2)cc1,1.48,
CCOc1ccc(NC(=O)Cn2c(=O)n(CCCC(=O)NCc3ccc4c(c3)OCO4)c(=O)c3ccccc32)cc1,-0.638,
C#CCNC(=O)C1=C[C@@H](c2ccccc2)[C@H](CCCO)[C@@H](OCC)O1,,35.5 µM (active)
COc1ccc(CN(C)C(=O)Cc2c[nH]c3ccccc23)c(OC)c1OC,-1.7,
Cc1cc(C)cc(NC(c2nnc(-c3cccc(F)c3)o2)c2ccc(F)cc2Cl)c1 (centres undefined),-1.07,
CC(C)CN(CC(C)C)C(=O)CN1c2cccc3cccc(c23)S1(=O)=O,-11.9,
CCCN1C(=O)C(O)(CC(=O)c2ccc(CC)cc2)c2cc(Br)ccc21 (centres undefined),-0.17,
CCOC(=O)C1Cn2c(nc3c(c2=O)C(C)(CC)Cc2ccccc2-3)S1 (centres undefined),-10.3,
C/C(CCC(=O)OC[C@H]1O[C@H](C#Cc2ccccc2)C=C[C@@H]1Oc1ccc(C)cc1)=N\OC[C@@H](O)[C@H]1O[C@@H]2OC(C)(C)O[C@@H]2[C@H]1O,,2.51 µM (active)
COC(=O)C1=C(C)N(C)C(C)=C(C(=O)OC)C1c1cccc(Br)c1,-9.83,
O=C(Nc1ccccc1)/C(=C\c1ccco1)NC(=O)c1ccco1,,10 µM (active)
CNCC(O)c1ccc(O)c(O)c1 (centres undefined),,44.7 µM (active)

Compound,"activity change, negative = inhibition [%]",Potency
O=C(Nc1ccccc1Cl)N1CCC(CN2CCCCC2)CC1,2.55,
Cc1cccc(NC(=O)c2ccc3nc(C(C)C)oc3c2)c1C,1.6,
CCc1ccccc1NC(=O)N1CCC2(CC1)Oc1ccccc1C(=O)N2Cc1ccccc1F,5.66,
CCOc1ccc(NC(=O)c2c(NCc3cccc(OC)c3OC)sc3c2CCC3)cc1,-3.15,
COc1ccc(CCNC(=O)c2ccc(CSCc3ccc(C)cc3)o2)cc1OC,-18.8,
Cc1ccc(/C=C/C(=O)Nc2ccc([N+](=O)[O-])c(NC(=O)/C=C/c3ccc(C)o3)c2)o1,,22.4 µM (active)
Cc1ccc(O)c(NC(=O)c2cc(-c3ccc(F)cc3)no2)c1,-1.53,
COc1cc(OC)c(OC)cc1/C=C/c1nc2cc3ccccc3cc2c(=O)n1-c1ccc(F)c(Cl)c1,2.39,
CCn1cc(C(=O)N(C)Cc2ccccc2)c(=O)c2cc(S(=O)(=O)N3CCCCCC3)ccc21,6.08,
O=C1[C@@H]2C(Cc3ccc(O)cc3)NC3(C(=O)Nc4ccc(F)cc43)[C@@H]2C(=O)N1c1ccc(F)cc1 (some centres undefined),-9.3,
O=C(/C=C/c1ccco1)NC(=S)N1CCCCC1,,25.1 µM (active)
COc1cccc(Cn2c(CNS(=O)(=O)c3ccc(Cl)s3)nc3cccnc32)c1,-0.347,
COc1ccc(C2/C(=C(/O)c3ccc(OC(C)C)cc3)C(=O)C(=O)N2CCCN2CCOCC2)cc1 (centres undefined),,20 µM (active)
COc1ccc(C2=CC(c3ccccc3Cl)n3nc(-c4ccc(Cl)cc4)nc3N2)cc1 (centres undefined),-0.964,
Cc1onc(-c2ccc(F)cc2F)c1C(=O)Nc1cccc(C(F)(F)F)c1,0.861,
COc1ccc(-c2csc(NC(=O)COC(=O)Cc3ccc(Cl)cc3Cl)n2)cc1,-8.86,
COc1cc(C)ccc1OCCSc1nc2ccc(NC(=O)c3ccc(C)cc3)cc2s1,,inactive
Cc1c(Cl)cccc1NC(=O)CCS(=O)(=O)c1ccc2c(c1)oc(=O)n2C,-35.2,
COc1ccc(NC(=O)C2CCCN(S(=O)(=O)c3c(C)[nH]c(=O)[nH]c3=O)C2)c(OC)c1 (centres undefined),0.241,
Cc1cccc(Oc2c([N+](=O)[O-])c(=O)n(C)c3ccccc23)c1,,3.98 µM (active)
Cc1ccc(Cl)cc1NC(=O)/C(C#N)=C\c1cn(Cc2ccc(F)cc2)c2ccccc12,-1.54,
COc1cc(CN(C(=O)c2ccccc2Br)c2ccccn2)cc(OC)c1OC,-0.508,
